# Assay results reported in ChEMBL document CHEMBL1961873, “Compounds: GSK PKIS; Assays: Nanosyn kinase panel” (2012).
# How the values were obtained:
# [1] = molecular target: Sphingosine kinase 1 (Homo sapiens) (UniProt Q9NYA1); settings: at 1 µM;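 further: mean SPHK1 inhibition value reported from the GSK PKIS kinase panel screen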
# [2] = molecular target: T1, Sphingosine kinase 2 (Homo sapiens) (UniProt Q9NRA0); settings: at 0.1 µM
# T1 sequence (whole entry): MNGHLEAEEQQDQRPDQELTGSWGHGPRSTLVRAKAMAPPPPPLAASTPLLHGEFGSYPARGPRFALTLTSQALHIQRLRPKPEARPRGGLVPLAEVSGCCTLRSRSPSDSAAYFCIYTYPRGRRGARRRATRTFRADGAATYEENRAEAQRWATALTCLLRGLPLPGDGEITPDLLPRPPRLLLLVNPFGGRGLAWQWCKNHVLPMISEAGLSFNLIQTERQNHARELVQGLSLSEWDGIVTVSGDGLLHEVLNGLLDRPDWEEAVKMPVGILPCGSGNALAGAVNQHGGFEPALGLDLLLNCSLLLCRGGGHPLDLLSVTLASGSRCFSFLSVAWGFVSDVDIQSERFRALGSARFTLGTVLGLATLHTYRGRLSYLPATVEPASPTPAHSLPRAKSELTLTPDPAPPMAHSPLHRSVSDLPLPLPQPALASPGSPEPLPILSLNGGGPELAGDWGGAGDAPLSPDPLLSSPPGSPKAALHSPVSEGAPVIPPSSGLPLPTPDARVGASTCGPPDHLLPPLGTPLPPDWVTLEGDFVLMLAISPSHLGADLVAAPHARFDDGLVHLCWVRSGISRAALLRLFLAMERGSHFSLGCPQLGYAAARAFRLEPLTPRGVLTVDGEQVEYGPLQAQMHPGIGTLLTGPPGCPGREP
# [3] = molecular target: T1, Sphingosine kinase 2 (Homo sapiens); settings: at 1 µM
# [4] = molecular target: Casein kinase II subunit alpha (Homo sapiens) (UniProt P68400); settings: at 0.1 µM
# [5] = molecular target: Casein kinase II subunit alpha (Homo sapiens) (UniProt P68400); settings: at 1 µM
# [6] = molecular target: T2, Inhibitor of nuclear factor kappa-B kinase subunit alpha (Homo sapiens) (UniProt O15111); settings: at 0.1 µM
# T2 sequence (whole entry): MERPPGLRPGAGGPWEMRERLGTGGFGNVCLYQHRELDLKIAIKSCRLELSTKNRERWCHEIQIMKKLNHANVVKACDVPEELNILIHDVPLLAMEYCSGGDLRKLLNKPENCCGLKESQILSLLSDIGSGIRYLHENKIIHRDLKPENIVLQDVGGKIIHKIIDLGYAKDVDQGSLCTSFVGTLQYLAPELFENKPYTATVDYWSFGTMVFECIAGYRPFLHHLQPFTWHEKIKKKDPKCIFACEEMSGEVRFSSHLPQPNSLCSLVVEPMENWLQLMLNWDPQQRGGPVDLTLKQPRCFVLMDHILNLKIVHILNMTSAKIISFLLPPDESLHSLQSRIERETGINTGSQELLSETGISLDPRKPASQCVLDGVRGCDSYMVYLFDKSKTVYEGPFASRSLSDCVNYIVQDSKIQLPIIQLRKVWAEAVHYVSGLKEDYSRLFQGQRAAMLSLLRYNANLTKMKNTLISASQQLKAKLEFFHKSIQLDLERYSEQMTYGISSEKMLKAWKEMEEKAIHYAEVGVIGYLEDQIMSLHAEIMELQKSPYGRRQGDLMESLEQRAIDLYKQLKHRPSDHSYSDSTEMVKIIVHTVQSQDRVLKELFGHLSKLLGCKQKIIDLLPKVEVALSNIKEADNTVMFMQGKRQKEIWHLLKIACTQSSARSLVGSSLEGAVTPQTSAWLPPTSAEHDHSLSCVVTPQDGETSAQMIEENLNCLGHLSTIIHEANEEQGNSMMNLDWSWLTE
# [7] = molecular target: T2, Inhibitor of nuclear factor kappa-B kinase subunit alpha (Homo sapiens); settings: at 1 µM
# [8] = molecular target: T3, Inhibitor of nuclear factor kappa-B kinase subunit beta (Homo sapiens) (UniProt O14920); settings: at 0.1 µM
# T3 sequence (whole entry): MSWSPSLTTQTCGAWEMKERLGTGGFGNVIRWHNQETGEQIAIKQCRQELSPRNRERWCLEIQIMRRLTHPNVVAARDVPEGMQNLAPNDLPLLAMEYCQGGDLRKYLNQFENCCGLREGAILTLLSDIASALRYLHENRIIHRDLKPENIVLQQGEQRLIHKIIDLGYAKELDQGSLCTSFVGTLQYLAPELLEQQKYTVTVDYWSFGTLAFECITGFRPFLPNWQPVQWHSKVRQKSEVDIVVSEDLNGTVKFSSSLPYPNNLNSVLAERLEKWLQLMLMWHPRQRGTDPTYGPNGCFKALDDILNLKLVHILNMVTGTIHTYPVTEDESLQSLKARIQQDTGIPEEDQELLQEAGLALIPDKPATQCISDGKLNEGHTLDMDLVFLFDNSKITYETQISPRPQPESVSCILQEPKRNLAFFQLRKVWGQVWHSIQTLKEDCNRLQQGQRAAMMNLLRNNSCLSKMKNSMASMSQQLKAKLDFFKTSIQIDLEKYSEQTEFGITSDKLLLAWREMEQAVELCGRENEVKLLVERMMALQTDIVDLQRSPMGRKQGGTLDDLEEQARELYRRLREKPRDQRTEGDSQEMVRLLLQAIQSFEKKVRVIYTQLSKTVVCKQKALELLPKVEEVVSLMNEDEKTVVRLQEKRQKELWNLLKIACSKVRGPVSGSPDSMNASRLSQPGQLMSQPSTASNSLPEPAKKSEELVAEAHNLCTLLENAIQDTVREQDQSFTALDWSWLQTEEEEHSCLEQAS
# [9] = molecular target: T3, Inhibitor of nuclear factor kappa-B kinase subunit beta (Homo sapiens); settings: at 1 µM
# [10] = molecular target: T4, Inhibitor of nuclear factor kappa-B kinase subunit epsilon (Homo sapiens) (UniProt Q14164); settings: at 0.1 µM
# T4 sequence (whole entry): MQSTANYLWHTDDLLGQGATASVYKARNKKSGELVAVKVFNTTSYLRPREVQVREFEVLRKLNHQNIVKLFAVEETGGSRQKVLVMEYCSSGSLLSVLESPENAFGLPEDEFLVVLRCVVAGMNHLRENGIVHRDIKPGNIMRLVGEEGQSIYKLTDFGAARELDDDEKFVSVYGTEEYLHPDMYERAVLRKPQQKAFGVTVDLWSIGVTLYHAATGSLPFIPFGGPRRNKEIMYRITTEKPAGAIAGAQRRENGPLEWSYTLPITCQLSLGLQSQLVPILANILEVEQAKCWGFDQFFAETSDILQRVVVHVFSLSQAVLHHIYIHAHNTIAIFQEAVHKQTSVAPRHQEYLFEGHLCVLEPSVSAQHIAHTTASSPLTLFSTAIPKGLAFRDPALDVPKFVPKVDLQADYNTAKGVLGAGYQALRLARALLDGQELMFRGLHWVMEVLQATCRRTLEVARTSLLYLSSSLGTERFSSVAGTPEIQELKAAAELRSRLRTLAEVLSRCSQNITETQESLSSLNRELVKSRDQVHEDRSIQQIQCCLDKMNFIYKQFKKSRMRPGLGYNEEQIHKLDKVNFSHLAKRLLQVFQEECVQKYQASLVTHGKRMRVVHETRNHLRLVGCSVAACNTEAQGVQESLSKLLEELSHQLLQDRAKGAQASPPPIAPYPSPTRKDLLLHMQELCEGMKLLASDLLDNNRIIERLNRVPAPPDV
# [11] = molecular target: T4, Inhibitor of nuclear factor kappa-B kinase subunit epsilon (Homo sapiens); settings: at 1 µM
# [12] = molecular target: T5, Serine/threonine-protein kinase Nek1 (Homo sapiens) (UniProt Q96PY6); settings: at 0.1 µM
# T5 sequence (whole entry): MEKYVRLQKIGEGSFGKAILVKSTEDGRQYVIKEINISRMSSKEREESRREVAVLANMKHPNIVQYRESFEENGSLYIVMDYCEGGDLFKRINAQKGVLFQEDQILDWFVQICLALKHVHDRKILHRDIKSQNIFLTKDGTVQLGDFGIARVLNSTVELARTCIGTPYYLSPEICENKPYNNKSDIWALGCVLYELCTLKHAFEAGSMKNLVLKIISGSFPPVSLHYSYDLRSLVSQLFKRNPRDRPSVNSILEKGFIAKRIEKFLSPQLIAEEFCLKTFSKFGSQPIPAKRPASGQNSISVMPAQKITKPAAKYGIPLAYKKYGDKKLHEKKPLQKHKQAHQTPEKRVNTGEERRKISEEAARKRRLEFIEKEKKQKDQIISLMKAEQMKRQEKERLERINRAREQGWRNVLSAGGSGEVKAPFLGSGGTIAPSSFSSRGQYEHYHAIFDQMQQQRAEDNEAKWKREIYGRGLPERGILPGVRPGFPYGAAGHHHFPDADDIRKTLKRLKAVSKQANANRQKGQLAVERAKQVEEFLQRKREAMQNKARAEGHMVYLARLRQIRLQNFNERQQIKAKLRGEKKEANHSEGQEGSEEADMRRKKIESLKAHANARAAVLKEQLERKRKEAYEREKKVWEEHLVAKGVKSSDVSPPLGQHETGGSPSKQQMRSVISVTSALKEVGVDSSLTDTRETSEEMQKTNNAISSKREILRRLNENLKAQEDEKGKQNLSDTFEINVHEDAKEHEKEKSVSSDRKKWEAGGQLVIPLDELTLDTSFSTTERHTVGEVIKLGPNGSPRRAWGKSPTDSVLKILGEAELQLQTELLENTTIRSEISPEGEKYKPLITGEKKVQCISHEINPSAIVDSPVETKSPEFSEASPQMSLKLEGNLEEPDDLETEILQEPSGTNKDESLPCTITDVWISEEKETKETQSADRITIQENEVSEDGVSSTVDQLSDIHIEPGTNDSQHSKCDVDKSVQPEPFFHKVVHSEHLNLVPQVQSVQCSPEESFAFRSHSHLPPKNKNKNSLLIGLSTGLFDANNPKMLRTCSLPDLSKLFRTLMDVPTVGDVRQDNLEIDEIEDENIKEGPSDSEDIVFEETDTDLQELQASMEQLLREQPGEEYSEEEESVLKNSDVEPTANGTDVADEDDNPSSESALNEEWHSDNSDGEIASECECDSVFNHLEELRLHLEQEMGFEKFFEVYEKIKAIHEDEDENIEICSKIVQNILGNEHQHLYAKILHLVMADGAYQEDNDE
# [13] = molecular target: T5, Serine/threonine-protein kinase Nek1 (Homo sapiens); settings: at 1 µM
# [14] = molecular target: T6, Serine/threonine-protein kinase Nek2 (Homo sapiens) (UniProt P51955); settings: at 0.1 µM
# T6 sequence (whole entry): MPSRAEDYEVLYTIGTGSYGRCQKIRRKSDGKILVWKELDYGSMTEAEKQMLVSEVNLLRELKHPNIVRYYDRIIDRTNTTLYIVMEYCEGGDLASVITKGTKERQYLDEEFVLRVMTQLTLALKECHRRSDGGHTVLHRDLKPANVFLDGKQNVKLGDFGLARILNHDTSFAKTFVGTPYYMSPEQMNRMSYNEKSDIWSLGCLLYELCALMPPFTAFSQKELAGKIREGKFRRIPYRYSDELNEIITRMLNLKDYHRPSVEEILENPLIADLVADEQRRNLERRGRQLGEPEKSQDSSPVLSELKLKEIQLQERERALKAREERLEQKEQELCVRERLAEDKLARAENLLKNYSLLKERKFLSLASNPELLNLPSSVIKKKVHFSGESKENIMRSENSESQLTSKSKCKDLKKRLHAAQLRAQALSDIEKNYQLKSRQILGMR
# [15] = molecular target: T6, Serine/threonine-protein kinase Nek2 (Homo sapiens); settings: at 1 µM
# [16] = molecular target: Serine/threonine-protein kinase Nek6 (Homo sapiens) (UniProt Q9HC98); settings: at 0.1 µM
# [17] = molecular target: Serine/threonine-protein kinase Nek6 (Homo sapiens) (UniProt Q9HC98); settings: at 1 µM
# [18] = molecular target: Serine/threonine-protein kinase Nek7 (Homo sapiens) (UniProt Q8TDX7); settings: at 0.1 µM
# [19] = molecular target: Serine/threonine-protein kinase Nek7 (Homo sapiens) (UniProt Q8TDX7); settings: at 1 µM
# [20] = molecular target: T7, Serine/threonine-protein kinase Nek9 (Homo sapiens) (UniProt Q8TD19); settings: at 0.1 µM;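 further: reported value is the mean percent inhibition of NEK9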
# T7 sequence (whole entry): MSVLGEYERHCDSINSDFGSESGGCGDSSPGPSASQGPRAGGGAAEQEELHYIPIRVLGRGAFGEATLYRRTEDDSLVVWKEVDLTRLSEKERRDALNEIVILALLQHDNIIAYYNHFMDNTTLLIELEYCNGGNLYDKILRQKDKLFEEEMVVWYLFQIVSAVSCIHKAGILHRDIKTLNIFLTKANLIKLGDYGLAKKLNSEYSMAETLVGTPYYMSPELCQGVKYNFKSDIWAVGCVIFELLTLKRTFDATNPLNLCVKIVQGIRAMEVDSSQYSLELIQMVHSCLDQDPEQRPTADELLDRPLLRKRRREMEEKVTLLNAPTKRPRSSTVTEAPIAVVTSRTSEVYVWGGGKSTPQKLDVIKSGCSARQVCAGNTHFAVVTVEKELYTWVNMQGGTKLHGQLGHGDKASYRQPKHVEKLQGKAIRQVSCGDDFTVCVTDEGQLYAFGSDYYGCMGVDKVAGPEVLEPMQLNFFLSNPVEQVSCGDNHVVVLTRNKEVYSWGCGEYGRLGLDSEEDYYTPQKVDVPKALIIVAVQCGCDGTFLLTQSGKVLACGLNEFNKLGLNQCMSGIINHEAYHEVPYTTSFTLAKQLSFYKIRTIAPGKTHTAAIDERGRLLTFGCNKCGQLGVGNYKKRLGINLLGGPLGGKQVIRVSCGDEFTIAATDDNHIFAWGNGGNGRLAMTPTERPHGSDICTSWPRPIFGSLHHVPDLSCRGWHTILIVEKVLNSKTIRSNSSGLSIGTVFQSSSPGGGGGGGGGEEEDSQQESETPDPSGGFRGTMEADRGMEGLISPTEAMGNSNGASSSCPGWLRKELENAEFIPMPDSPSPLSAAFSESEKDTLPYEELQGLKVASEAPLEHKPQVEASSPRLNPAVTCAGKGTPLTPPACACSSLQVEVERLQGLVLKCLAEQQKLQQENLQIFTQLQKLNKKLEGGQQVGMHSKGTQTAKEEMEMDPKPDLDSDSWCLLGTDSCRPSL
# Serine/threonine-protein kinase Nek6 (Homo sapiens), sequence (Q9HC98 whole entry): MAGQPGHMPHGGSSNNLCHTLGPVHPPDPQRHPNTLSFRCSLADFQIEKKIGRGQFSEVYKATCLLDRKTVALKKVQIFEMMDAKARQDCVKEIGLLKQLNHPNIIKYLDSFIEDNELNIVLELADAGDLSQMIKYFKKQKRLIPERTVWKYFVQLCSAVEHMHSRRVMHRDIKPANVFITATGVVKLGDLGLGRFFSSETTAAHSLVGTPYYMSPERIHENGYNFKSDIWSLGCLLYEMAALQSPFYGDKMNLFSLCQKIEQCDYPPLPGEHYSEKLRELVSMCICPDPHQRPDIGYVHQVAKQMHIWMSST
# Casein kinase II subunit alpha (Homo sapiens), sequence (P68400 whole entry, looked up): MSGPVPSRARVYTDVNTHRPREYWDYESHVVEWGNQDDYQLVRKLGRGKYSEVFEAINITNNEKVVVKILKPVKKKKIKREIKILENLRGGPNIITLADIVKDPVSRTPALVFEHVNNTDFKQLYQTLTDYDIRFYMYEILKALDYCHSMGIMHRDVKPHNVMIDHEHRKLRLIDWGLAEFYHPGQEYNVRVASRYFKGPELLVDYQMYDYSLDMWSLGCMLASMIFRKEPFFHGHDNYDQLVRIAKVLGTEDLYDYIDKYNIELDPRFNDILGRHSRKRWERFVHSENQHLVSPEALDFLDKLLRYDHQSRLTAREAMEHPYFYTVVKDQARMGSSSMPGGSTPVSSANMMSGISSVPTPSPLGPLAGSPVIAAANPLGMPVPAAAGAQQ
# Serine/threonine-protein kinase Nek7 (Homo sapiens), sequence (Q8TDX7 whole entry, looked up): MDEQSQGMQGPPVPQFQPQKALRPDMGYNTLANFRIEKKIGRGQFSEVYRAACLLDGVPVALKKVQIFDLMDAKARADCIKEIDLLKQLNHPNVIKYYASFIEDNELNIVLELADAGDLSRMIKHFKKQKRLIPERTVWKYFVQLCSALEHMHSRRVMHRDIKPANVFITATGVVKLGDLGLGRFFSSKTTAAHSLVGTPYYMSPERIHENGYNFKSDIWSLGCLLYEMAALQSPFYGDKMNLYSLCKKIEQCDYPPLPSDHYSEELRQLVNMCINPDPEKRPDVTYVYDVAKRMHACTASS
# Sphingosine kinase 1 (Homo sapiens), sequence (Q9NYA1 whole entry): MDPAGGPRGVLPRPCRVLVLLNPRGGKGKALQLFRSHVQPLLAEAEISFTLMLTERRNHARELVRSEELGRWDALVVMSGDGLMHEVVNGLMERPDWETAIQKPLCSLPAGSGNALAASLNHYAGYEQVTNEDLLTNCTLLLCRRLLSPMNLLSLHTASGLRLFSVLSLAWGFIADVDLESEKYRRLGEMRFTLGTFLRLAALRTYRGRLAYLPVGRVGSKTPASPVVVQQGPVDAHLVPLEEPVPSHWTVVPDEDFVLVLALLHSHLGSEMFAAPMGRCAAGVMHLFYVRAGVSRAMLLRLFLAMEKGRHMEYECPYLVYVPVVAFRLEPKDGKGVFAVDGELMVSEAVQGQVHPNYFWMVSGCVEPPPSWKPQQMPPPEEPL
smiles,measurement,setting,value
CCn1c(-c2nonc2N)nc2c(N3CCCC3)nccc21,inhibition,[1],-1.44%
same,inhibition,[2],0.74%
same,inhibition,[3],-0.77%
same,inhibition,[4],-0.14%
same,inhibition,[5],-0.49%
same,inhibition,[6],8.52%
same,inhibition,[7],5.88%
same,inhibition,[8],0.45%
same,inhibition,[9],-0.76%
same,inhibition,[10],-2.71%
same,inhibition,[11],-2.89%
same,inhibition,[12],-0.04%
same,inhibition,[13],0.27%
same,inhibition,[14],-0.88%
same,inhibition,[15],-0.91%
same,inhibition,[16],0.88%
same,inhibition,[17],-1.63%
same,inhibition,[18],2.1%
same,inhibition,[19],-1.35%
same,inhibition,[20],2.28%
